Activity calls are given as the source filed them. How the source made its calls: active means hit-call score of the fitted dose curve at least 0.9, where 1 is the maximum; inactive means score below 0.9.
Experiments:
[1] = ATG_CMV_CIS: Attagene CIS-FACTORIAL HepG2 Assay for human CMV (Internal Marker) (AID 2282928); details: HepG2 CMV promoter reporter, transcription factor profiling; actives raise or lower the signal;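 further: endpoint acts as a background internal control marker rather than a target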
Summary of the method: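 Fluorescence intensity of RT-PCR-derived reporter fragments, resolved by capillary electrophoresis, gives the signal. HepG2 liver cells bearing transfected cis-element reporters were treated 24 h; activity in either direction was fit relative to DMSO-treated controls.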

[2] = ATG_DR4_LXR_CIS: Attagene CIS-FACTORIAL HepG2 Assay for human Liver X Receptor (LXR), DR4 submotif (AID 2282929); details: HepG2 Attagene DR4 cis-reporter, mRNA transcription; actives raise or lower the signal
Summary of the method: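 Transiently transfected HepG2 liver cells; cis-regulated reporters; 24 h dosing. RT-PCR plus CE read-out of reporter mRNA. DMSO baseline, bidirectional curve fitting.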

[3] = target: Aryl hydrocarbon receptor (Homo sapiens) (UniProt P35869); assay: ATG_Ahr_CIS: Attagene CIS-FACTORIAL HepG2 Assay for human Aryl Hydrocarbon Receptor (Ahr) (AID 2282930); details: HepG2 AhR cis-factorial reporter transcription; actives raise or lower the signal
Summary of the method: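 Transient MRTU transfection of HepG2 → 24 h compound exposure → total RNA, oligo(dT) RT → PCR, 6-FAM extension, HpaI cut → CE fluorescence. DMSO = baseline; bidirectional curve fit.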

[4] = ATG_AP_1_CIS: Attagene CIS-FACTORIAL HepG2 Assay for human Activator Protein 1 (AP-1) (AID 2282931); details: HepG2 Attagene cis-factorial AP-1 reporter mRNA; actives raise or lower the signal
Summary of the method: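 We transfected HepG2 cells transiently with a set of cis-regulated reporter transcription units, dosed them for 24 h, and quantified reporter mRNA via RT-PCR and capillary electrophoresis, scoring gain or loss of signal relative to DMSO.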

[5] = ATG_AP_2_CIS: Attagene CIS-FACTORIAL HepG2 Assay for human Activator Protein 2 (AP-2) (AID 2282932); details: HepG2 AP-2 cis-reporter, Attagene transcription factor profiling; actives raise or lower the signal
Summary of the method: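 Transiently transfected HepG2 cells are exposed to chemical for 24 h. Reporter transcripts are then measured as fluorescence following RT-PCR and capillary separation, and gain- or loss-of-signal is fitted relative to DMSO.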

[6] = ATG_BRE_CIS: Attagene CIS-FACTORIAL HepG2 Assay for human Bone Morphogenetic Protein (BMP) Response Element (BRE) (AID 2282933); details: HepG2 BMP response element reporter, Attagene transcription factor profiling; actives raise or lower the signal
Summary of the method: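 After a 24 h chemical treatment, transiently transfected HepG2 cells were lysed for RNA; reporter transcripts were quantified by fluorescent RT-PCR and capillary electrophoresis, normalised to DMSO.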

[7] = target: Retinoic acid receptor alpha (Homo sapiens) (UniProt P10276); assay: ATG_DR5_RAR_CIS: Attagene CIS-FACTORIAL HepG2 Assay for human Retinoic Acid Receptor Alpha (RARE), DR5 submotif (AID 2282934); details: HepG2 Attagene cis-factorial RARE DR5 reporter, mRNA; actives raise or lower the signal;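 on AC50: reporter responds to endogenous RAR alpha beta and gamma in HepG2 not RARA alone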
Summary of the method: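 Transient MRTU transfection of HepG2; 24 h compound treatment; TriZol RNA, oligo(dT) RT, PCR, FAM labelling, capillary electrophoresis. Bidirectional fit vs DMSO. Endogenous TF activity at DR5 RARE.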

[8] = target: Transcription factor E2F1 (Homo sapiens) (UniProt Q01094); assay: ATG_E2F_CIS: Attagene CIS-FACTORIAL HepG2 Assay for human E2F Transcription Factor 1 (AID 2282935); details: HepG2 Attagene cis-reporter, E2F reporter RNA transcripts; actives raise or lower the signal
Summary of the method: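 Fluorescent RT-PCR products, digested with HpaI for 2 h at 37 C, are separated by capillary electrophoresis. Source RNA comes from transfected HepG2 cultures treated for 24 h.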

[9] = ATG_E_Box_CIS: Attagene CIS-FACTORIAL HepG2 Assay for human Enhancer Box (E-box) (AID 2282936); details: HepG2 E-box cis-reporter transcription, actives raise or lower the signal
Summary of the method: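 Fluorescent reporter fragments separated by capillary electrophoresis gave the signal; mRNA came from HepG2 cells transfected with cis-element reporters and treated 24 h. Curves fitted bidirectionally relative to DMSO controls.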

[10] = ATG_M_61_CIS: Attagene CIS-FACTORIAL HepG2 Assay for M61 Transcription Factor (Internal Marker) (AID 2282937); details: HepG2 Attagene CIS-FACTORIAL M61 internal marker reporter; actives raise or lower the signal
Summary of the method: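 Multiplexed reporter mRNA assay, HepG2 human hepatoma cells, 24 h treatment. Signal: FAM-labelled, HpaI-digested RT-PCR fragments by CE. Fit: bidirectional, baseline DMSO.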

[11] = ATG_EGR_CIS: Attagene CIS-FACTORIAL HepG2 Assay for human Early Growth Response 1 (EGR1) (AID 2282938); details: HepG2 Attagene CIS-FACTORIAL EGR reporter mRNA; actives raise or lower the signal
Summary of the method: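 Multiplexed cis-reporter system in human hepatoma HepG2 cells, transiently transfected. Cells are dosed for 24 h; reporter transcripts are amplified, fluorescently tagged and sized by capillary electrophoresis, with DMSO as negative control.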

[12] = ATG_M_19_CIS: Attagene CIS-FACTORIAL HepG2 Assay for M19 Transcription Factor (Internal Marker) (AID 2282939); details: HepG2 Attagene CIS-FACTORIAL M19 internal marker reporter; actives raise or lower the signal
Summary of the method: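 In this multiplexed cell assay, transiently transfected HepG2 reporter units report endogenous transcription-factor activity; after 24 hours of treatment, labelled reporter cDNA fragments are quantified by capillary electrophoresis and fitted bidirectionally against DMSO.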

[13] = ATG_ERE_CIS: Attagene CIS-FACTORIAL HepG2 Assay for Estrogen Response Element (ERE) (AID 2282940); details: HepG2 ERE cis-reporter, Attagene RNA transcript; actives raise or lower the signal
Summary of the method: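 Measuring endogenous transcription factor output, the assay doses transfected HepG2 cells for 24 hours and quantifies reporter transcripts by fluorescent RT-PCR and capillary electrophoresis, with DMSO as baseline.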

[14] = ATG_Ets_CIS: Attagene CIS-FACTORIAL HepG2 Assay for human Erythroblast Transformation Specific (ETS) (AID 2282941); details: HepG2 ETS cis-reporter transcription, actives raise or lower the signal
Summary of the method: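 Multiplexed reporter transcript profiling: HepG2, 24 h treatment, total RNA to cDNA, PCR, 6-FAM labelling, HpaI cut, capillary electrophoresis. Gain- or loss-of-signal fitted against DMSO.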

[15] = target: Hepatocyte nuclear factor 3-beta (Homo sapiens) (UniProt Q9Y261); assay: ATG_FoxA2_CIS: Attagene CIS-FACTORIAL HepG2 Assay for human Forkhead box A2 (FOXA2) (AID 2282942); details: HepG2 cis-reporter transcription factor activity, 24 h; actives raise or lower the signal
Summary of the method: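 Multiplexed cis-element reporter assay in transiently transfected HepG2. Twenty-four hours post-dosing, RNA was reverse-transcribed, amplified, FAM-labelled, HpaI-digested and separated by CE. Activity gain or loss relative to DMSO.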

[16] = ATG_FoxO_CIS: Attagene CIS-FACTORIAL HepG2 Assay for human Forkhead box O (FoxO) (AID 2282943); details: HepG2 Attagene cis-reporter, FoxO element, mRNA; actives raise or lower the signal
Summary of the method: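 HepG2, transient MRTU transfection (cis element, endogenous TFs). Dose 24 h. TriZol RNA → oligo(dT) RT → PCR → 6-FAM primer extension → HpaI cut → CE. Gain/loss vs DMSO.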

[17] = ATG_GATA_CIS: Attagene CIS-FACTORIAL HepG2 Assay for human GATA Binding Protein (AID 2282944); details: HepG2 GATA cis-element reporter, Attagene multiplex mRNA; actives raise or lower the signal
Summary of the method: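 Measures endogenous transcription factor-driven reporter mRNA in HepG2 cells transiently carrying cis-regulated constructs. 24 h dosing; RNA via oligo(dT) reverse transcription, PCR, HpaI digestion, capillary electrophoresis; fitted relative to DMSO.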

[18] = ATG_GLI_CIS: Attagene CIS-FACTORIAL HepG2 Assay for human Zinc Finger Protein GLI1 (AID 2282945); details: HepG2, Attagene cis-factorial reporter mRNA, GLI element; actives raise or lower the signal
Summary of the method: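 Bidirectional curve fits relative to DMSO, using reporter mRNA levels from RT-PCR plus capillary electrophoresis. Cells were HepG2 transiently carrying cis-regulated reporter constructs, harvested 24 h after dosing.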

[19] = target: Bile acid receptor (Homo sapiens) (UniProt Q96RI1); assay: ATG_IR1_CIS: Attagene CIS-FACTORIAL HepG2 Assay for human Nuclear Receptor Subfamily 1 Group H Member 4 (NR1H4), IR1 submotif (AID 2282946); details: IR1 reporter transcription, actives raise or lower the signal
Summary of the method: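 HepG2 cells transiently transfected with multiplexed cis-element reporter units read endogenous transcription factor activity. After 24 h compound exposure, reporter mRNA was quantified by RT-PCR, fluorescent labelling, HpaI digestion and capillary electrophoresis; bidirectional fitting versus DMSO baseline.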

[20] = ATG_GRE_CIS: Attagene CIS-FACTORIAL HepG2 Assay for human Glucocorticoid Response Elements (GRE) (AID 2282947); details: HepG2 GRE cis-reporter, Attagene multiplex mRNA; actives raise or lower the signal
Summary of the method: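 Multiplexed cis-reporter mRNA induction, HepG2, 24 h post-dose. RT-PCR, FAM-labelled, HpaI-digested amplicons by CE. Bidirectional fit vs DMSO.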

Measured: AC50

Sequence of Transcription factor E2F1 (Homo sapiens) (Q01094 whole entry, looked up): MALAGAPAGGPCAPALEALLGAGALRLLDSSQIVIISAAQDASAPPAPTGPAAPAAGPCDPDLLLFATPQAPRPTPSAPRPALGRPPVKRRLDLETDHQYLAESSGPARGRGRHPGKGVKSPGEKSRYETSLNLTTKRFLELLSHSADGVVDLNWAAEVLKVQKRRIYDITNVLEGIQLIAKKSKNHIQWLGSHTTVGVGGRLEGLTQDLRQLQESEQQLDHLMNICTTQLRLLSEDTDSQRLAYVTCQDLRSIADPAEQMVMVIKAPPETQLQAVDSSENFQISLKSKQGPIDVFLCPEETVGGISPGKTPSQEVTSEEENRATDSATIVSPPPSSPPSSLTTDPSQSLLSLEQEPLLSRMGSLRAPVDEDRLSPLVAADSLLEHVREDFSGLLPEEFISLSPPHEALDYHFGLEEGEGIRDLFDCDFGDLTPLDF
Sequence of Hepatocyte nuclear factor 3-beta (Homo sapiens) (Q9Y261 whole entry, looked up): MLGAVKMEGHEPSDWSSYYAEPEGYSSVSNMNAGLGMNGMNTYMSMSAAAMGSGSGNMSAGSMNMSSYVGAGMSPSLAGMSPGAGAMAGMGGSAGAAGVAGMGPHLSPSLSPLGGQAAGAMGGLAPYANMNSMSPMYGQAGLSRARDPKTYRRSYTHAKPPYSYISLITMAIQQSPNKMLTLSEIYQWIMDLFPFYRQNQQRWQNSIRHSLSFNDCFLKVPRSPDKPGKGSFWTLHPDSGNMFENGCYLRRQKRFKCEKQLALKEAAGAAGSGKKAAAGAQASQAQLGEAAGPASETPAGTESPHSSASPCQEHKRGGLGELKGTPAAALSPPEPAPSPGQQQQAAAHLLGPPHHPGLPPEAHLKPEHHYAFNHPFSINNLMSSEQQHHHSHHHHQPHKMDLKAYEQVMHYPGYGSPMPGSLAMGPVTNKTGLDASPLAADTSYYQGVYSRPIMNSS
Sequence of Aryl hydrocarbon receptor (Homo sapiens) (P35869 whole entry, looked up): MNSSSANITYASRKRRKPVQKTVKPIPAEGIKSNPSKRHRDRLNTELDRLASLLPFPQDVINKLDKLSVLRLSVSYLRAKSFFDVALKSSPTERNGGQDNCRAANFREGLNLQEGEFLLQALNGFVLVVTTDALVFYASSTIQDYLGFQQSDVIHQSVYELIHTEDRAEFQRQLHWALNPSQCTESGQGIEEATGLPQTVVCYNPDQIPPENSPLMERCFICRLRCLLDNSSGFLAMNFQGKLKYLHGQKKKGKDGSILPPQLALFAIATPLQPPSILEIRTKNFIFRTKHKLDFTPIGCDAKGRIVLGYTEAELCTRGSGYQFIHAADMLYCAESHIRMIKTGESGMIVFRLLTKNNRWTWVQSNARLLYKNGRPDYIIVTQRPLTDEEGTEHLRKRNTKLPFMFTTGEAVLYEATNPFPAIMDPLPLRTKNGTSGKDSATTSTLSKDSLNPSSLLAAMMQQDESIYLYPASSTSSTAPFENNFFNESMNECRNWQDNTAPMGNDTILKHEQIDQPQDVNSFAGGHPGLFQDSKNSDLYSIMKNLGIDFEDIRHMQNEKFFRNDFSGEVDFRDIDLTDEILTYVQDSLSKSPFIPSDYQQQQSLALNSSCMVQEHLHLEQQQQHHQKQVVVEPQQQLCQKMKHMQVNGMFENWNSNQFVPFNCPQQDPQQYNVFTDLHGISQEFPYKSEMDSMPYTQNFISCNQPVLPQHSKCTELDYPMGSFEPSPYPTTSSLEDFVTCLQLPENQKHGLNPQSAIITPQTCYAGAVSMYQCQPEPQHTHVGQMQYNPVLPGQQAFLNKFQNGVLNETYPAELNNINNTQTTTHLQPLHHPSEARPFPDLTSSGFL
Sequence of Bile acid receptor (Homo sapiens) (Q96RI1 whole entry, looked up): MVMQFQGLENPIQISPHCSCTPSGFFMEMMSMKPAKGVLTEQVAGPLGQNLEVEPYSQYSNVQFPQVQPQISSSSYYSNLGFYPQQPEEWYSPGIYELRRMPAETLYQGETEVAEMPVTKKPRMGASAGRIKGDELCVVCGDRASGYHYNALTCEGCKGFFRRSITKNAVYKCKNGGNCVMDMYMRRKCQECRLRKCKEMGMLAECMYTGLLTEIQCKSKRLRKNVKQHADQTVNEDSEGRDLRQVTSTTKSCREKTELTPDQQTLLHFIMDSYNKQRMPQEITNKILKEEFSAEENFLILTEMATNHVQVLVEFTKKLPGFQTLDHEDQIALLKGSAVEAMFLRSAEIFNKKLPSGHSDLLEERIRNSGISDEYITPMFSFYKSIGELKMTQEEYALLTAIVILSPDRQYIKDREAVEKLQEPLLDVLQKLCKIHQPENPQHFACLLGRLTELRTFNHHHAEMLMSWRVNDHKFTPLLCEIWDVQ
Sequence of Retinoic acid receptor alpha (Homo sapiens) (P10276 whole entry, looked up): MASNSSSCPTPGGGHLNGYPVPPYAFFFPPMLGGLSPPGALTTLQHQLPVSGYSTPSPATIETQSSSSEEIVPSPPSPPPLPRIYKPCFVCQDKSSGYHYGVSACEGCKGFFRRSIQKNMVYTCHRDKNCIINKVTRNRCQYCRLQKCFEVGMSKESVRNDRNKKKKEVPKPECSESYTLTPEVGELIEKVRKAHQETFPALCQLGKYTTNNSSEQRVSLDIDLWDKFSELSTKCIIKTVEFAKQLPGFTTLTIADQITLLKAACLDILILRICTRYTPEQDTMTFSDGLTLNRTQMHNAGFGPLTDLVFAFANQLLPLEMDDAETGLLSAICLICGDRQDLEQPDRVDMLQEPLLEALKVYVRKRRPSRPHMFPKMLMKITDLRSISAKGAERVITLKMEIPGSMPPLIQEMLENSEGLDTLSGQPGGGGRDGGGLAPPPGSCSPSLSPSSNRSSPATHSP

CNC(=O)CSP(=O)(OC)OC
not listed: [20]
inactive: all other assays above

NC(=O)c1ccc(N)nc1
active: [14] 100 µM
not listed: [20]
inactive: all other assays above

c1csc(-c2ccc(-c3cccs3)s2)c1
active: [2] 2.08 µM | [3] 0.739 µM | [4] 8.14 µM | [11] 3.02 µM | [13] 7.65 µM | [15] 4.46 µM
not listed: [19]
inactive: all other assays above

Cc1ccccc1OP(=O)(Oc1ccccc1)Oc1ccccc1
active: [1] 76.5 µM | [2] 12.3 µM | [4] 47.9 µM | [6] 64.2 µM | [7] 32 µM | [8] 57.2 µM | [13] 7.35 µM
not listed: [19]
inactive: all other assays above

CC(C)(C)c1ccc(CCOc2ncnc3ccccc23)cc1
not listed: [13] | [20]
inactive: all other assays above

CN(C)[C@@H]1C(=O)C(C(N)=O)=C(O)[C@@]2(O)C(=O)C3=C(O)c4c(O)ccc(Cl)c4[C@@](C)(O)[C@H]3C[C@@H]12
active: [1] 25.9 µM | [4] 26.3 µM | [6] 30.3 µM
not listed: [13] | [20]
inactive: all other assays above

N#Cc1ccccc1N
active: [3] 33.2 µM
not listed: [13] | [19] | [20]
inactive: all other assays above
